PI5P4Ka inh = blocks human PI5P4K alpha kinase activity; P48426; PI5P4Kalpha enzyme, ADP-Glo luminescence, 60 min; hits give low values; max response, %; hit rate 1.2% among 330,000; active = max response of -50% or lower; inconclusive = between -30% and -50%; inactive = -30% or higher; note: value at the top dose of about 77 µM; % is set by controls: 0 for no effect and ±100 for the full control effect
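Controls without substrate or without enzyme flank wells where PI5P4Kalpha converts substrate using 5 microM ATP (final). Incubation lasts 60 minutes at room temperature; ADP formed is read by ADP-Glo luminescence.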
PLK1 PBD inh = inhibitors of human PLK1 polo-box domain binding | Plk1 PBD binding of FITC phosphopeptide, fluorescence polarization | hit rate 2.8% among 360,000 | P53350 | AID 720504 | Potency, µM, without a hit: max response, negative = inhibition, hits mostly inhibitors; note: potency is the fitted concentration of half-maximal effect; series mostly up to about 57 µM; % is set by controls: 0 for no effect and ±100 for the full control effect; nearly all actives have a fitted effect of over 65% in size
G9a inh = blocks human histone lysine methyltransferase G9a; Q96KQ7; hit rate 8.8% among 350,000; Potency, µM (highest dose often 102 µM), without a hit: at the top dose activity, negative = inhibition, most hits filed as inhibitors; G9a H3K9 monomethylation, AlphaScreen, 2 h; AID 504332; note: potency is the fitted concentration of half-maximal effect; % is set by controls: 0 for no effect and ±100 for the full control effect; nearly all actives have a fitted effect of over 75% in size
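Chemiluminescent proximity detection of H3K9 monomethylation, read after 10 min bead incubation in the dark. Reaction: 20 nM G9a, 500 nM biotin-H3K9 peptide, 20 uM SAM cofactor, 2 h, room temperature, following 15 min enzyme-compound preincubation.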
HP1b binding inh = inhibitors of HP1-beta chromodomain binding to methylated histone tails. Potency, µM (series often up to 114 µM), for the others: at the top dose activity change, negative = inhibition, usual class: inhibitors. AlphaScreen HP1-beta / biotin-H3K9me3 peptide binding. hit rate 0.56% among 390,000. P83916; note: potency is the fitted concentration of half-maximal effect; nearly all actives have a fitted effect of over 70% in size
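HP1-beta protein (50 nM final) preincubated 30 min at room temperature with biotinylated H3(1-18)K9me3 peptide (50 nM) in PBS pH 7.4, 0.01% Tween-20, then compound added for 30 min. AlphaScreen streptavidin donor/nickel chelate acceptor beads (10 ug/mL final), 30 min dark, luminescence read.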
BAZ2B block = inhibitors of human BAZ2B bromodomain. Q9UIF8. AlphaScreen BAZ2B-H3K14Ac peptide displacement. Potency, µM (highest dose often 114 µM), for inactives: at the top dose activity change, negative = inhibition, usual class: inhibitors. hit rate 4.4% among 360,000. AID 504333; note: potency is the fitted concentration of half-maximal effect; % is set by controls: 0 for no effect and ±100 for the full control effect; nearly all actives have a fitted effect of over 60% in size
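AlphaScreen displacement: compounds (up to 110uM) incubated 30 min at room temperature with a preformed 50 nM BAZ2B/50 nM biotinylated H3K14Ac peptide complex in PBS pH 7.4 with Tween-20. Donor and acceptor beads at 10 ug/mL final added, 20 min light-protected before reading.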
JMJD2A Tudor inh = JMJD2A Tudor domain (human) inhibition | O75164 | AlphaScreen JMJD2A-Tudor / H3K4me3 peptide binding | Potency, µM (titrated, usually from 114 µM), for the others: top-dose activity change, negative = inhibition, most hits filed as inhibitors | hit rate 4.4% among 390,000 | AID 504339; note: potency is the fitted concentration of half-maximal effect; % is set by controls: 0 for no effect and ±100 for the full control effect; nearly all actives have a fitted effect of over 50% in size
* marks the source's active call; other numbers are inactive results; ? = inconclusive; . = no result given; [ ] = remark or other dose. Rows were chosen to be rich in hits. Some 12% of all compounds tested hit in one or more screens of this group. Unless noted, calls come from the whole dose curve; as a rule, active = well fitted curve in the direction sought with a large enough effect; inconclusive = small, poorly fitted or top-dose-only effect, or another doubt; inactive = no such curve, though single readings can be large; an effect the other way counts as inactive or inconclusive.

SMILES	PI5P4Ka inh	PLK1 PBD inh	G9a inh	HP1b binding inh	BAZ2B block	JMJD2A Tudor inh
Cc1ccc2nc(NC(=S)NC(=O)c3ccco3)sc2c1	?	-4%	50µM*	-11%	-7%	-16%
COc1ccc(-c2csc(NC(=O)CN3C(=O)NC4(CCCC4)C3=O)n2)cc1OC	-22	-11%	56µM*	-2%	-22%	-21%
CCC(C)NCCCOc1ccc([N+](=O)[O-])cc1 (stereo unspecified)	0	-6%	?	-19%	?	79µM*
O=C(Nc1ccccc1)Nc1ccc(Cl)nc1Cl	13	-5%	.	35%	.	-2%
COc1ccccc1CNC(=O)CSc1ccc(-c2sc(-c3ccccc3)nc2C)nn1	.	.	-10%[59 µM]	29%	-39%	-15%
CCc1cccc(NC(=O)CN(c2ccc(C)cc2)S(=O)(=O)c2c(C)noc2C)c1	20	-2%	-3%	16%[57 µM]	-9%	-15%
O=C1NNC(c2ccccc2)=N/C1=C\c1ccco1	-53*	?	.	-12%	71µM*	?
COc1cc(C(C)=O)ccc1OCc1cn(CC(=O)c2ccc(O)cc2)nn1	?	24µM*	.	41%	.	22µM*
O=[N+]([O-])c1cc2c(c(CSc3nnc(Nc4ccccc4)s3)c1)OCOC2	-11	-5%	3.5µM*	25%	-4%	17%
CC(C)(C)C1CC=C2C(C#N)=C(N)C(C#N)(C#N)C(c3cccs3)C2C1 (stereo unspecified)	.	.	50µM*	.	?	.
CN(Cc1ccccc1)Cc1ccccc1C(O)c1ccccc1 (stereo unspecified)	10	-6%	.	79%	.	45%
COc1cccc(/C=N/N2CCN(c3ccc(Cl)cc3)CC2)c1OC	1	2%	-1%	20%	?	?
CC1CCN(S(=O)(=O)c2ccc(NC(=O)C3CC3)cc2)CC1	-3	1%	19%	103%	-1%	-8%
COc1cc(C=CC(=O)c2cc(OC)c(OC)c(OC)c2)cc(OC)c1OC	-4	-1%	.	11%	.	-19%
COCCn1c(SCC(=O)Nc2ccccc2OC)nnc1-c1ccco1	5	-7%	12%	4%	-9%	2%
Cc1nnc(SCC(=O)NNC(=O)c2ccccc2)n1-c1ccccc1	2	-3%	-44%[59 µM]	28%	8%	50µM*
COc1ccc(NC(=O)CN(C)C(=O)CCCN2C(=O)c3cccc4cccc(c34)C2=O)cc1	1	-13%	?	7%	10%	-16%
CN(C)c1ccc(S(=O)(=O)N2CCCCC2)cc1NC(=O)CCNC(=O)c1ccc(Cl)cc1	-1	-4%	?	21%	10%	-14%
O=C1c2cccc3c(N4CCOCC4)c([N+](=O)[O-])cc(c23)C(=O)N1c1cccc2ccccc12	-9	2%	11µM*	-12%	?	?
CCO/C(C)=C1\C(=O)Nc2ccccc21	-6	-15%	50µM*	40%	7%	-8%
COc1ccc(CNc2ccccc2)cc1Br	.	3%	-5%[59 µM]	49%	23%	-7%
Cc1cnc(C(=O)OCC(=O)c2csc(N3CCCCC3)n2)cn1	-60*	-14%	0%[12.7 µM]	-2%	?	?
CCNC(=O)COC(=O)C1CCC(=O)N(c2ccc(OC)cc2)C1c1ccc(OC)cc1 (stereo unspecified)	.	-1%	-5%[59 µM]	21%	31%	-18%
CC(C)(C)C(=O)Cn1c(=O)n(CCCCCC(=O)NCc2ccc3c(c2)OCO3)c(=O)c2sccc21	.	.	-4%[59 µM]	11%	-3%	-5%
CN(C)S(=O)(=O)c1cc(NC2CC(=O)N(c3ccc(F)cc3)C2=O)ccc1Cl (stereo unspecified)	0	-3%	35µM*	45%	-15%	-11%
SMILES	PI5P4Ka inh	PLK1 PBD inh	G9a inh	HP1b binding inh	BAZ2B block	JMJD2A Tudor inh
COc1cc(NC(=O)C/C(C)=N/NC(=O)C(=O)NC2CCCCC2)c(OC)cc1Cl	0	4%	-27%	37%	?	3%
COc1ccc(CN2CCC(=O)N([C@H](CO)c3ccccc3)CC2)cc1OC	2	3%	12%	39%	0%	7%
COc1ccc(CN2CCC3C=CCC(C(=O)O)C3C2=O)cc1OC (stereo unspecified)	.	.	.	29%	.	-8%
COc1ccc2nc(SCC(O)c3cccc(Br)c3)[nH]c2c1 (stereo unspecified)	.	.	?	-5%	-11%	?
O=C1NC[C@H](CCCCN2C[C@H](Cc3ccc(O)cc3)N(CCc3ccc(O)cc3)C(=O)C2=O)N(Cc2ccccc2)C1=O	1	-11%	.	.	.	.
Cc1ccc(S(=O)(=O)NC(=O)c2ccc(Br)o2)c(C)c1	-12	-1%	-6%	40%	1%	-10%
Cc1ccc(S(=O)(=O)NCC(=O)OCN2C(=O)c3ccccc3C2=O)cc1	?	5.3µM*	?	-16%	11%	?
CC(C)NOC(=O)c1ccc(Cl)cc1	-11	30µM*	-5%	5%	-10%	-20%
CC(=C1SC(=S)NC1=O)c1ccccc1	-54*	-10%	.	-12%	.	-33%
CN(C)c1ccc(NS(=O)(=O)c2cccc(Cl)c2)cc1	8	-16%	?	?	45µM*	32µM*
O=[N+]([O-])c1ccc(OCc2n[nH]c(=S)n2-c2ccccc2)cc1	0	-11%	3.5µM*	5%	-25%	45µM*
CCOC(=O)C(C)N1C(=O)S/C(=C/c2cc(C)n(-c3ccncc3)c2C)C1=O (stereo unspecified)	0	0%	50µM*	-8%	?	?
C[n+]1ccc(/C=C/c2ccccc2O)c2ccccc21	1	-20%	25µM*	-19%	?	?
COc1ccc2[nH]cc(CC(=O)O)c2c1	2	-16%	-11%	18%	-3%	-27%
CC1(C)CC(=O)c2cc3c(nc2C1)CC(C)(C)CC3=O	4	-10%	-42%	65%	-2%	4%
CCOc1cc2[nH]c(=O)n(CCCCC(=O)N3CCN(c4ccc(OC)cc4)CC3)c(=O)c2cc1OCC	.	.	-9%[59 µM]	22%	1%	-6%
COc1cccc(C(=O)N2CCCC(Nc3ccc(C)c(C)c3)C2)c1 (stereo unspecified)	-3	1%	22µM*	5%	?	?
CSc1nsc(SCC(=O)Nc2ccc(O)c(C(=O)O)c2)n1	?	?	40µM*	27%	-14%	-13%
Cn1c(=O)[nH]c(=O)c2c1nc(SCCN1CCCCC1)n2Cc1ccccc1	4	-7%	-7%[12.7 µM]	48%	0%	-1%
O=C1c2ccccc2C(=O)c2[nH]cnc21	-11	-2%	-35%	10%	0%	-9%

Compound activity as filed in PubChem.
